Screens deposited in PubChem BioAssay by several laboratories.
CYP2C9 activ – increases human cytochrome P450 2C9 activity | actives 1.4% (n = 96,000) | activation factor at 5 µM | recombinant CYP2C9, luciferin-H conversion, luminescence; active compounds read high; factor 1 = untreated enzyme, 0 = blocked;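 active means activation factor of 2 or more for CYP2C9 at a 5 µM dose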;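 further: 0 = sulfaphenazole-blocked wells and 1 = vehicle-only wells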
EphB4 ephrin blk – antagonists of human EphB4-ephrin-B2 interaction; P54760; EphB4 LBD / TNYL-RAW-Alexa532 peptide, fluorescence polarization; inhibition, % at 7 µM; actives 0.15% (n = 97,000);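 active means inhibition above the screen-wide mean inhibition plus 3 SD, cut at about 15% in these data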;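 further: 0% = DMSO wells and 100% = excess unlabeled TNYL-RAW peptide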
Target sequence (P54760 whole entry, looked up, the tested form may be a part): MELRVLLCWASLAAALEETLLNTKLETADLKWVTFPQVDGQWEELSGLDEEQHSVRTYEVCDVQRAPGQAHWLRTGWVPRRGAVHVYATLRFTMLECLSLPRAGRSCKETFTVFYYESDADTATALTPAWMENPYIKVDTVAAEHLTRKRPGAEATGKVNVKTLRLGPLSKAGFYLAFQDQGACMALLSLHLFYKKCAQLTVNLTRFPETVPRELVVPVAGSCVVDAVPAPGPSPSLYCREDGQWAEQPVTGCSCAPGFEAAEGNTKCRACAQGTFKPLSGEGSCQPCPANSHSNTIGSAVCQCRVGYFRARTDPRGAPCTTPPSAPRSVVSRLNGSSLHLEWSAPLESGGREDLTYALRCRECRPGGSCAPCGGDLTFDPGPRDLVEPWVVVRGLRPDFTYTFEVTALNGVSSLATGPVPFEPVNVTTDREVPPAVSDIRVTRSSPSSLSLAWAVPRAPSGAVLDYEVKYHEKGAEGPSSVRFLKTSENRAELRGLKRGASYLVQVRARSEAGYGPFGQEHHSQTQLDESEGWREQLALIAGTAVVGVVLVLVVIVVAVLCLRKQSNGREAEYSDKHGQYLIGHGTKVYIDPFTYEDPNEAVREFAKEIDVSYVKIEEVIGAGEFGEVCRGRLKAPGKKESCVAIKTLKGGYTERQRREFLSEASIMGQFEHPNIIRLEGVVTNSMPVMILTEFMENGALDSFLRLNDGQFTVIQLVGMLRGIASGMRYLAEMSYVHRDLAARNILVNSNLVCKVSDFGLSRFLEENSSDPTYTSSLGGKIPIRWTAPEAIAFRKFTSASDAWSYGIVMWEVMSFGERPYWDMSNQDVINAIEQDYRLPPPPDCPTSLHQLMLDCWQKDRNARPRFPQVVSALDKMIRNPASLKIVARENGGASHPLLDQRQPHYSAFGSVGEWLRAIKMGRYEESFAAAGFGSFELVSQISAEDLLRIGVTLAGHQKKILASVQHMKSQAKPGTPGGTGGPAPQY
CYP2C9 inh – human CYP2C9 inhibition. actives 20% (n = 96,000). AID 777. CYP2C9 Supersomes, luciferin-H conversion, luminescence. inhibition, % at 5 µM;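 active means blocking of liver enzyme CYP2C9 beyond about 50% at 5 µM, limit read from the data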
CYP2C19 activ – cytochrome P450 2C19 (human) activation; P33261; recombinant CYP2C19, luciferin-H EGE luminescence; active compounds read high; 0 = fully inhibited enzyme, 1 = untreated enzyme; activation factor at 5 µM; 96,000 tested, under 10 active; AID 1025;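 active means activation factor of at least 2 at 5 µM in the primary screen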;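 further: 0 = wells with 2.5 mM tranylcypromine and 1 = vehicle-only wells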
CYP2C19 inhib – inhibitors of human CYP2C19; P33261; CYP2C19 Supersomes, luciferin-H EGE luminescence, 30 min; inhibition, % at 5 µM; actives 21% (n = 96,000); AID 778;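 active means CYP2C19 inhibition above a set limit at 5 µM in the primary screen, cut at about 50% in these data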;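 further: plate controls were negative control wells for no effect and 2.5 mM tranylcypromine positive control for full effect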
An asterisk follows results filed as active; / = not tested or not shown. Shown are actives, neighbours in structure and some others; about 27% of the full set was active somewhere.

SMILES | CYP2C9 activ | EphB4 ephrin blk | CYP2C9 inh | CYP2C19 activ | CYP2C19 inhib
CCN(CCO)Cc1csc2c(Br)cccc12 | 1 | -3 | -3 | 0.8 | 25
O=C(CSc1nc(Nc2ccccc2)nc(N2CCOCC2)n1)N1CCc2ccccc21 | 0.5 | -5 | 46 | 0.7 | 33
CCOC(=O)c1c(NC(=O)COC)sc(C(C)=O)c1C | 0.6 | 4 | 38 | 0.8 | 17
Cc1ccc(S(=O)(=O)N2CCCCC2C(=O)N2CCN(c3ccccc3F)CC2)cc1 (stereo unspecified) | 2.2* | 2 | -121 | 0.6 | 35
O=C(c1ccc(F)cc1)C(CCCCCC(CN1CCOCC1)C(=O)c1ccc(F)cc1)CN1CCOCC1 (stereo unspecified) | 0.7 | -2 | 35 | 0.5 | 49
CCOC(=O)N1CCC(N2CCN(S(=O)(=O)c3ccc(NC(C)=O)cc3)CC2)CC1 | 0.9 | -3 | 14 | 1 | 4
COc1ccccc1CNS(=O)(=O)c1c(C)[nH]c(=O)[nH]c1=O | 1.1 | 10 | -12 | 0.8 | 15
COCCCNc1oc(-c2ccccc2F)nc1C#N | 0.4 | -4 | 58* | 0.3 | 66*
COc1ccccc1S(=O)(=O)Cc1ccc(C(=O)N2CCN(c3ccccn3)CC2)o1 | 0.5 | / | 51* | 0.5 | 53*
S=C(c1ccc[nH]1)N1CCOCC1 | / | -9 | / | / | /
COc1ccc(NS(=O)(=O)c2ccc3oc(SC4CCOC4=O)nc3c2)cc1 (stereo unspecified) | 0 | 3 | 100* | 0 | 97*
COc1ccc(NC(=O)c2sc(NC(=O)COc3ccccc3)nc2C)cc1 | 0.5 | 2 | 50 | 0.8 | 17
CCn1c2ccccc2c2cc(NC(=O)C(C)Oc3ccc(OC)cc3)ccc21 (stereo unspecified) | 0.5 | -1 | 48 | 0.3 | 69*
FC(F)(F)C(F)(F)C(F)(F)c1nnc2ccc(N3CCOCC3)nn12 | 0.2 | 2 | 76* | 0.2 | 76*
Cc1cnc(N)c2c(=O)oc3ccccc3c12 | 2* | -7 | -102 | 1 | -5
CCN(c1cccc(C)c1)S(=O)(=O)c1cccc2nsnc12 | 0.5 | / | 53* | 0.1 | 89*
OC(COc1ccc2cc(Br)ccc2c1)CN1CCOCC1 (stereo unspecified) | / | 11 | / | / | /
COC(=O)Cn1cccc1C(=O)c1ccccc1 | 1 | 4 | 5 | 1 | 2
CC1CCN(C(c2ccccc2)c2nnnn2C(C)(C)C)CC1 (stereo unspecified) | 1 | / | -3 | 0.9 | 10
COc1ccccc1NC(=O)c1ccc(NS(C)(=O)=O)cc1 | 3.3* | 3 | -233 | 0.9 | 8
N#Cc1ccc(COc2ccc(CCO)cc2-n2nc3ccccc3n2)cc1 | 0.1 | -6 | 89* | 0.5 | 53*
CC(=O)C1=C(C)NC(SCC(=O)c2ccccc2)=C(C#N)C1c1ccco1 (stereo unspecified) | 0.1 | -1 | 93* | 0 | 99*
CCOc1ccc(C2C(C(=O)c3ccco3)=C(O)C(=O)N2CCCn2ccnc2)cc1 (stereo unspecified) | 0.5 | 1 | 49 | 0.9 | 6
COc1ccc2oc(=O)c(C(=O)N3CCN(c4ccccc4C)CC3)cc2c1 | 1 | -6 | 0 | 1 | 1
CCc1ccc(NC(=O)N(Cc2cccnc2)Cc2ccco2)cc1 | 0.1 | 0 | 87* | 0 | 98*
SMILES | CYP2C9 activ | EphB4 ephrin blk | CYP2C9 inh | CYP2C19 activ | CYP2C19 inhib
CC(=O)N1CCN(c2ccc(N=Cc3c(O)n(Cc4ccccc4)c(=O)[nH]c3=O)cc2)CC1 | / | -4 | / | / | /
C=CCn1c(=NC(=O)C2CCCCC2)sc2cc(NC(C)=O)ccc21 | 0.3 | -1 | 68* | 0.8 | 15
Cc1ccc2c(Cl)c(C(=O)NCC3CCCO3)sc2c1 (stereo unspecified) | 0.9 | -4 | 7 | 0.7 | 28
CCOC(=O)Cn1c(=NC(=O)CSC(C)=O)sc2cc(OC)ccc21 | 0.8 | -1 | 17 | 0.9 | 10
CN(Cc1c(O)ccc2c1oc(=O)c1ccccc12)C1CCCCC1 | 0.7 | / | 26 | 0.5 | 50*
CCOc1ccccc1NC(=O)c1ccoc1C | 1.6 | 2 | -62 | 0.9 | 10
O=C(c1ccccc1)c1ccc2ccccc2n1 | 1.3 | -5 | -31 | 0.3 | 69*
CC1=C(C(=O)OC(C)C)C(c2ccc(F)cc2)NC(=O)N1 (stereo unspecified) | 0.7 | -2 | 30 | 0.2 | 85*
CC1Cc2ccccc2N1S(=O)(=O)c1cccc(C(=O)OCC(=O)NC2CCS(=O)(=O)C2)c1 (stereo unspecified) | 0.4 | 3 | 63* | 0.4 | 60*
COC(=O)C(/C=N/OCc1ccc([N+](=O)[O-])cc1)NC(=O)c1ccccc1 (stereo unspecified) | 0.6 | 5 | 36 | 0.6 | 40
